Assay outcomes: PubChem BioAssay, National Center for Advancing Translational Sciences (NCATS)
Most compounds without a hit are left out; they make up all but 7.8% or so of the library.
VACV mCherry inh – vaccinia inhibition (mCherry reporter); 0.63% of 310,000 active; Potency, µM (highest dose often 36.5 µM), hits mostly inhibitors; Vaccinia virus mCherry reporter infection, fluorescence; calls by dose curve; tested in A549 cells; also: nearly all actives have a fitted effect of over 35% in size
HCV inhibitor – blocks hepatitis C virus; Huh7.5.1 HCVcc-Cre infection, luciferase reporter, 44 h; Potency, µM (series often up to 41.8 µM), actives largely listed as inhibitors; 3.4% of 340,000 active; AID 651820; active = well fitted inhibition curve with a large enough effect; inconclusive = small, poorly fitted or top-dose-only effect, or another doubt; inactive = no such curve, though single readings can be large or run the other way
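Antiviral activity was scored by luciferase reporter output from cells infected with HCVcc-Cre (~0.5 moi) in presence of compound, 44 h infection period, cells seeded 1,000/well 4 h prior.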
VACV Venus inh – inhibitors of vaccinia virus (Venus reporter); 0.46% of 330,000 active; Vaccinia virus Venus reporter expression, fluorescence; Potency, µM (series often up to 36.5 µM), most hits filed as inhibitors; AID 720580; calls by dose curve; tested in A549 cells; also: nearly all actives have a fitted effect of over 30% in size
HCMV antiviral – blocks human cytomegalovirus replication | activity change, negative = inhibition, % at 57.5 µM | HFF cells, HCMV-luciferase reporter, 72 h; hits give low values | 4.5% of 410,000 active; in the data active = activity change below about -60%; inconclusive = no clear call, values can overlap the other calls; inactive = above about -39%
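Screen run at 2 compound doses on HFFs infected with reporter HCMV, MOI 1 PFU/cell. Luciferase activity from cell lysates at 72 h post infection gave inhibition relative to buffer-only and Salinomycin wells.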
Lassa entry inh – blocks Lassa virus binding to or entry into cells; Lassa virus pseudotype entry inhibition, cell reporter; Potency, µM (doses to about 37.9 µM), usual class: inhibitors; 1.2% of 300,000 active; AID 540256; calls by dose curve; tested in HEK293 cells; also: nearly all actives have a fitted effect of over 50% in size
Marburg entry inh – inhibitors of Marburg virus binding or cell entry | Marburg virus pseudotyped entry inhibition, cell reporter | Potency, µM (series often up to 37.8 µM), usual class: inhibitors | 1.8% of 300,000 active | AID 540276; calls by dose curve; tested in HEK293 cells
Hits are given with their value; n = inactive; u = inconclusive; x = not tested or not shown; [ ] = dose if it differs, or a comment.

SMILES	VACV mCherry inh	HCV inhibitor	VACV Venus inh	HCMV antiviral	Lassa entry inh	Marburg entry inh
COc1ccc(-c2nc(N)ncc2-c2csc(C)n2)c(O)c1	n	u	n	n	n	u
N#CCSc1nc(-c2ccccc2)cs1	x	n	u	-62.6	n	n
O=C(NCc1cccc(Cl)c1)c1cccc(OC2CCN(C(=O)C3CC3)CC2)c1	u	u	n	-70	u	u
COc1ccccc1C(=O)N1CCOc2ccc(C(C)(O)CCn3cccn3)cc2C1 (centres undefined)	n	x	n	x	x	x
CCN(CC)C(=O)CSC(Nc1ccc(F)cc1)=C(C#N)C#N	n	n	n	n	n	u
NC(=O)c1cc(N)ccc1N1CCCCC1	n	n	n	-61	n	n
COc1ccc(N2C(=O)CSC(c3ccccc3)C2=O)cc1 (centres undefined)	n	n	n	-105	n	n
CC(=O)C1=C(C)N(Cc2ccccc2)C(=O)NC1c1ccco1 (centres undefined)	x	x	x	x	u	n
CC(C)(C)c1cc(CCC(=O)N2CCNCC2)c(C(C)(C)C)cc1O	x	u	x	n	n	15µM
Cc1c(CC(=O)N2CCCCC2)c(=O)oc2cc3occ(C(C)(C)C)c3cc12	n	x	n	n	n	n
COc1cccc(CN(CC(=O)NC2CCCC2)C(=O)CCC(=O)Nc2cc(C)on2)c1	n	n	n	-81	n	n
CC(C)NC(=O)CSc1nc(-c2ccccc2)cs1	n	n	n	n	x	x
COc1cccc(CNC(=O)C(=O)NCC(c2ccco2)S(=O)(=O)c2cccs2)c1 (centres undefined)	n	x	n	n	n	x
COc1ccc(C2=C/C(=C\c3ccc(OC(C)=O)cc3)C(=O)O2)cc1	n	n	n	n	n	n
O=[N+]([O-])c1cccc(CN(CCO)Cc2ccccc2)c1	x	n	x	n	n	n
CC(/C=C/c1ccco1)=N\NC(=O)CNc1cccc(C)c1	x	n	x	-61	x	x
COc1ccc(C(=O)NC(=S)Nc2ccc(CN3CCOCC3)cc2)cc1Br	x	n	x	-64	x	x
Cc1ccc(C2(CCNS(=O)(=O)c3ccc(C)cc3)CCOC(C(C)C)C2)cc1 (centres undefined)	n	n	n	n	u	6.5µM
CCCN1CNc2c(c(=O)[nH]c(=S)n2CCc2ccccn2)C1	n	x	n	x	x	x
CCOc1ccc(-c2nc(N)ncc2-c2ccccc2)c(O)c1	u	10µM	u	n	n	u
Cn1c(SSc2ccc(-c3cccnc3)n2C)ccc1-c1cccnc1	13µM	n	u	n	u	13µM
CCC[C@H]1[C@@H](NC(=O)Nc2ccc(Cl)cc2)CC[C@@]23CCCN2C(=O)CCC[C@@H]13	x	x	x	n	x	x
O=C(Nc1ccc(Oc2ccccc2)cc1)c1cnc2n(c1=O)CCS2	u	u	n	-86	x	x
c1ccc(/N=C2\N=C(Nc3ccccn3)c3ccccc32)nc1	u	u	u	-98.8	u	u
O=C1/C(=C/c2ccccc2[N+](=O)[O-])COc2ccccc21	x	u	x	-100	x	x
SMILES	VACV mCherry inh	HCV inhibitor	VACV Venus inh	HCMV antiviral	Lassa entry inh	Marburg entry inh
Cc1ccc(S(=O)(=O)CC(=O)Nc2ccccn2)cc1	n	n	n	-63	n	n
COC(=O)[C@@]1(Cc2ccc(OC)cc2)[C@H]2c3cc(C(=O)N4CCCC4)n(CCN4CCOCC4)c3C[C@H]2CN1C(=O)c1ccccc1	n	x	n	n	x	x
COC(=O)[C@@H]1[C@@H](CO)[C@@H]2Cn3c(ccc(Br)c3=O)[C@H]1N2C(=O)Cc1ccccn1	x	x	x	n	x	x
CC(=O)c1cc(-c2ccc(F)cc2)n(CCC(=O)NCc2ccccc2C)c1C	n	x	n	n	x	u
Cc1cccn2c(=O)c(C=NCc3ccco3)c(Nc3ccc(SC(F)F)cc3)nc12	x	u	x	n	9.2µM	u
CCOC(=O)N1CCN(Cc2nc3cc([N+](=O)[O-])ccc3n2CC)CC1	x	n	x	n	x	x
CC1(C)CC(=O)c2c(nc(SCC(=O)Nc3nsc(-c4ccccc4)n3)c(C#N)c2-c2ccccc2)C1	n[1.46 µM]	u	n	n	u	u
C=COC[C@H]1CN2[C@H](c3ccc(Br)cc3)[C@H](C)CC[C@H]2C(=O)O1	x	x	x	x	x	n
CCOC(=O)N1CCN(c2c(NCc3ccc(F)cc3)c(=O)c2=O)CC1	n	n	n	n	x	x
COc1ccc(-n2nc(C(=O)NCCc3ccc(OC)c(OC)c3)c3c4ccccc4n(C)c3c2=O)cc1Cl	n	x	n	n	u	u
Cc1ccc(N(NC(=O)C(O)(c2ccccc2)c2ccccc2)C(=O)CCl)cc1	u	3.2µM	u	-99	u	13µM
CC1(C)CC(=O)C(CS(=O)(=O)c2ccccc2)=C(Cl)C1	x	n	x	-68	x	x
COc1cccc(Cn2c(=O)n(CC3CCC(C(=O)N4CCOCC4)CC3)c(=O)c3sccc32)c1 (centres undefined)	n	x	n	n	u	x
CCCn1c(=N)n(CC(=O)c2ccc([N+](=O)[O-])cc2)c2ccccc21	n	13µM	n	n	n	u
Cc1ccc(C(=O)c2oc3ccccc3c2NC(=O)C(C)Oc2ccccc2Cl)cc1 (centres undefined)	n	x	n	n	n	n
CC(C)=CCCC1(C)C=Cc2c(c(C)cc3c2[nH]c2cc(O)ccc23)O1 (centres undefined)	n	n	n	-104	x	x
COc1ccc2nc(C)cc(Sc3nc4ccccc4s3)c2c1	0.79µM	u	1.4µM	-99	16µM	u
c1coc(CNc2c3c(nc4ccccc24)CCC3)c1	x	u	x	-69	n	u
CC[C@]12c3[nH]c4cc(CCC(=O)N(C)C)ccc4c3CCN1C(=O)[C@@H](CC(=O)NCc1cccc(C(F)(F)F)c1)C[C@@H]2C(=O)N1CCN(C(=O)C2CC2)CC1	n	0.56µM	n	n	x	x
O=C(CCc1c[nH]c2ccccc12)N1CCCCCCC1	n	n	n	n	n	n
Cc1sc2ncnc(N3CCOCC3)c2c1C	n	n	n	-66.0	n	n
CCC(Sc1nc2nccnc2c(=O)n1Cc1ccc(Cl)cc1)C(=O)NC1CCCCC1 (centres undefined)	n	x	n	n	n	x
COc1ccc2[nH]c(C)c(CCNC(=S)Nc3cc(C)cc(C)c3)c2c1	n	n[8.37 µM]	u	u	n	n
CN1CCC(NCCC(c2ccc(F)cc2)c2ccc(Cl)cc2)CC1 (centres undefined)	u	2µM	11µM	-97	u	u
CN(c1ccccc1)S(=O)(=O)c1ccc(C(=O)Nc2cccc(S(=O)(=O)N3CCOCC3)c2)cc1	u	x	u	-95	x	x
Cc1ccc2[nH]cc(C(c3ccccc3)c3ccc(C)s3)c2c1 (centres undefined)	n	x	n	-100	u	u
Cc1ccccc1NC(=O)CCl	x	n	x	n	x	x
COc1ccc(-c2nc3cc(NC(=O)CSc4ccc(C)cc4)ccc3o2)cc1	n	x	n	n	u	u
CCN1CCN(C2=C(NS(=O)(=O)c3ccc(Br)cc3)C(=O)c3ccccc3C2=O)CC1	x	u	x	-112	x	x
